Screening data as filed in PubChem.
Only some compounds are listed: those with a hit (about 3.1% of all), similar ones and a draw of the others.
BRCT PPI green: inhibitors of human BRCA1 BRCT-phosphoprotein interaction (green fluorophore); BRCA1 BRCT-phosphopeptide binding, green fluorescence polarization; Potency, µM (titrated, usually from 76.9 µM), for inactives: top-dose activity change, negative = inhibition, actives largely listed as inhibitors; 75,000 tested, 0.05% active; AID 875;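 further: potency means the concentration at half of the fitted maximal effect; plate controls were peptide without protein for full effect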
Target sequence (P38398 whole entry, looked up): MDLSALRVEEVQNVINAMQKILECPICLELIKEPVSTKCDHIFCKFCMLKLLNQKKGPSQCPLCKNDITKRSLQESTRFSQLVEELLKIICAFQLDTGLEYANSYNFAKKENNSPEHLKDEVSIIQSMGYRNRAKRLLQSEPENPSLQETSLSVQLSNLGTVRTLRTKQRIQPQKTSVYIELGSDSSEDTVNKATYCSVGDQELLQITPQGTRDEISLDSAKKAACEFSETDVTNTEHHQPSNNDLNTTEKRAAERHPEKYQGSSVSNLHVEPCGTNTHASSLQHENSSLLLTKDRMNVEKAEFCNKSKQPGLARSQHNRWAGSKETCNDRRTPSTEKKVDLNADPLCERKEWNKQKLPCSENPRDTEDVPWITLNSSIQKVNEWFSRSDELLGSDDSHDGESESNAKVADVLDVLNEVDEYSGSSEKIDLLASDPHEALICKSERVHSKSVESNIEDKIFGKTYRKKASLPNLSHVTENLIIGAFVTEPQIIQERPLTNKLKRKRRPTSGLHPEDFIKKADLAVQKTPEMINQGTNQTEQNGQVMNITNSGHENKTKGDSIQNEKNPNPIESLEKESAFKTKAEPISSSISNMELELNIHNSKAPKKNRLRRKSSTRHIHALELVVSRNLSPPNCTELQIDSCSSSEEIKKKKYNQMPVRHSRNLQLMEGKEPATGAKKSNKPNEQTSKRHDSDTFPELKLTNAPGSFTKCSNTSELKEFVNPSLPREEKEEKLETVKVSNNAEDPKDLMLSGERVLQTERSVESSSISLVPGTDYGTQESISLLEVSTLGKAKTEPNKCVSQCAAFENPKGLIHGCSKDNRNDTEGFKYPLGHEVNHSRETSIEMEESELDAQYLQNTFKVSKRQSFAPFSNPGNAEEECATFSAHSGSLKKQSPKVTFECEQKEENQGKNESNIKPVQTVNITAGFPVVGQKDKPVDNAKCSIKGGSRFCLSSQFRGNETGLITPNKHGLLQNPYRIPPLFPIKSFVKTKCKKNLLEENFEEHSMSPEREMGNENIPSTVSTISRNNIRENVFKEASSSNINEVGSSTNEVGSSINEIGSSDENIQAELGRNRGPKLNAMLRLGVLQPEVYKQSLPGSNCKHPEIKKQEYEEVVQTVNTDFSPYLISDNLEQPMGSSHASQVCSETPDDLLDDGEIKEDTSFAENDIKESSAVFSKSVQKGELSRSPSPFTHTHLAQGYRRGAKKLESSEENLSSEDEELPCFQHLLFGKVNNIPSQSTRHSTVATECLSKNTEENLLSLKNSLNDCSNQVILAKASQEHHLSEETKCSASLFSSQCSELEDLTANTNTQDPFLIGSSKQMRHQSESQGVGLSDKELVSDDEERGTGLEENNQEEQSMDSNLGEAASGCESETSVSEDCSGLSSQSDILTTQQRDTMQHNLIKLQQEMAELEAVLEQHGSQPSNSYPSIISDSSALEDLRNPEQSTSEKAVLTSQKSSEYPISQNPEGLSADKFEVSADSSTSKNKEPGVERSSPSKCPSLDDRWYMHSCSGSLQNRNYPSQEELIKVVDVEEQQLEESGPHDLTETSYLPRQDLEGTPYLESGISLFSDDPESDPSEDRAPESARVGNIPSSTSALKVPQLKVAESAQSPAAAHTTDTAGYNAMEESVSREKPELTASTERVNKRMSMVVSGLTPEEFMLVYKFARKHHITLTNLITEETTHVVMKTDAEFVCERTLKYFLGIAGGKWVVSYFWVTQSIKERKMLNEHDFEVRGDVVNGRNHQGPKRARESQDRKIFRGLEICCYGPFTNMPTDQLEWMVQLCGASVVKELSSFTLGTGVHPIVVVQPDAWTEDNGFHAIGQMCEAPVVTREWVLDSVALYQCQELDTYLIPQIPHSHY
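Fluorescence polarization: His-tagged BRCT (~35 kDa BRCA1 C-terminus, 250 nM) bound to 100 nM fluorescein-labeled phosphorylated 10-aa BACH1 peptide, pH 7.3 phosphate buffer with DTT and Tween 20. Compounds incubated 12 min at room temperature; inhibition read as lowered polarization.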
DNA Pol III inh: DNA polymerase III holoenzyme inhibition; reconstituted DNA polymerase III holoenzyme replication, biochemical; Potency, µM (highest dose often 57.1 µM), for the others: at the top dose activity change, negative = inhibition; 71,000 tested, 0.25% active; further: potency means the concentration at half of the fitted maximal effect; on the % scale 0 is the no-effect control and ±100 the full control effect
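Reconstituted *E. coli* holoenzyme (0.35 nM Pol III, 1 nM beta, 154 nM SSB, 2 nM primase) was preincubated with compound for 15 min at RT. Synthesis on 1.4 nM ssM13Gori ran 35 min, then was stopped with PicoGreen/EDTA and read as dsDNA fluorescence.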
YjeE inh: inhibitors of E. coli YjeE (TsaE); P0AF67; purified YjeE enzyme, qHTS inhibition assay; Potency, µM; 71,000 tested, 0.05% active; AID 605
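Purified YjeE (10 uM) with BODIPY Texas Red-labeled ADP probe (2 uM); compounds pin-transferred, 15 min at room temperature. Binding inhibition read as decreased fluorescence polarization; ADP titration as control.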
Tau filament bind: tau filament binding; P10636; recombinant tau filaments, thioflavin S fluorescence, 15 h; filaments grown with octadecylsulfate alongside compound; Potency, µM (titrated, usually from 57.1 µM), for inactives: top-dose activity change, negative = inhibition; 71,000 tested, 2% active;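 further: potency means the concentration at half of the fitted maximal effect; on the % scale 0 is the no-effect control and ±100 the full control effect; actives lower thioflavin S fluorescence by blocking filaments or displacing dye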
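Assay mix: 1 uM His-tagged tau, 30 uM sodium octadecylsulfate, thioflavine S dye in HEPES/NaCl/DTT buffer. Compound is added prior to the inducer. Fluorescence after 15 h at 37 C.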
BRCT inh red: disrupts BRCA1 BRCT binding to phosphoprotein, red fluorophore readout; P38398; BRCT-phosphopeptide binding, red fluorescence polarization; Potency, µM (doses to about 76.9 µM), for inactives: top-dose activity change, negative = inhibition, most hits filed as inhibitors; 75,000 tested, 0.03% active; AID 892; further: on the % scale 0 is the no-effect control and ±100 the full control effect
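Rhodamine-labelled pBACH1 10-mer (100 nM) bound to BRCT domain (100 nM) at pH 7.3; compounds incubated 12 min room temperature, polarization read. Free peptide defines full inhibition; unlabelled decapeptide titrated as control.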
15-hLO inh: 15-hLO (ALOX15) enzyme inhibition; purified 15hLO-1, xylenol orange hydroperoxide absorbance; 74,000 tested, 1.4% active; AID 887; P16050; Potency, µM (top dose mostly 57.1 µM), for the others: at the top dose activity change, negative = inhibition, usual class: inhibitors; further: potency means the concentration at half of the fitted maximal effect; on the % scale 0 is the no-effect control and ±100 the full control effect; nearly all actives have a fitted effect of over 55% in size
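Compounds were preincubated 15 min at room temperature with 40 nM purified human enzyme (25 mM Hepes pH 7.5, 0.01% Triton X-100); 50 uM arachidonic acid reacted 6 min. Fe-xylenol orange detection, 30 min, absorbance ratio 573/405 nm.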
Numbers without * were called inactive; i = inactive; ? = inconclusive; . = no result shown; ! = a repeat was not active; [ ] = dose if it differs, or a comment. The call rests on the fitted dose curve; in most records, active means well fitted curve in the direction sought with a large enough effect; inconclusive means small, poorly fitted or top-dose-only effect, or another doubt; inactive means no such curve, though single readings can be large; an effect the other way counts as inactive or inconclusive.

SMILES	BRCT PPI green	DNA Pol III inh	YjeE inh	Tau filament bind	BRCT inh red	15-hLO inh
COc1cc2c(cc1NCc1ccccn1)oc1ccccc12	-1.5%	-7.4%	i	31.6µM*	-2.1%	?
CCCCCCCC[N+](CCCCCCCC)(CCCCCCCC)CCCCCCCC	8.2%	-27.5%	?	400.1%	-3.9%	20µM*
COc1ccc(Cl)cc1N=Nc1ncc[nH]1	-2.4%	-14.1%	i	39.8µM*	0.2%	-15.4%[25.6 µM]
O=C(CSc1nnc(COc2ccc(Cl)cc2)o1)N1CCN(c2ccccc2)CC1	-4.5%	2.0%	i	65.1%	-0.1%	8.9%
Cc1ccc(Nc2nc(CSc3nnnn3C)cs2)cc1	3.1%	-1.8%	i	15.8µM*	1.0%	-13.1%
COc1cc2cc(CN(Cc3nnnn3Cc3ccco3)C3CCCCC3)c(=O)[nH]c2cc1OC	-0.1%	-14.9%	i	329.1%	-3.6%	12.6µM*
COc1c(O)cccc1O	-2.0%[3.08 µM]	.	.	.	-1.8%	1.8%
Cc1cccc2cc(CN(CCCO)C(=O)Nc3cccc(Cl)c3)c(=O)[nH]c12	2.1%	-1.8%	i	8.1%	-2.3%	20µM*
O=C(O)c1cccc(OCCO)c1	-0.3%[15.4 µM]	-4.8%[11.4 µM]	i	3.0%[11.4 µM]	-0.8%[15.4 µM]	8.5%[11.4 µM]
Cc1cc(C(=O)CSc2nnc(-c3cccnc3)n2-c2ccccc2F)c(C)n1C	-1.8%	0.3%	i	88.3%	-12.3%	15.8µM*
O=C(CSc1nnc(-c2ccc(Cl)cc2)o1)N1CCN(c2ccccc2)CC1	-0.8%	-4.0%	i	12.6µM*	-1.6%	-16.5%
CCCCn1c2nc3ccccc3nc2c2c(=N)oc(C)nc21	22.1%	-7.1%	i	285.2%	-1.8%	-1.3%
COCCNc1nc(-c2cccc(OC)c2)nc2ccccc12	2.2%	-3.1%	i	-4.4%	-3.0%	?
COc1ccccc1CNc1ccnc(-c2ccccc2C(F)(F)F)n1	-1.2%	-4.2%	i	2.6%	-2.0%	?
O=c1c(-c2cc(F)cc(F)c2)nc2cncnc2n1Cc1ccc(F)cc1	10.6%	-2.8%	i	?	2.0%	7.94µM*
Cc1ccc(C)c(NS(=O)(=O)c2c(C)ccc3nsnc23)c1	-1.6%	-2.5%	i	12.6µM*	1.4%	-9.7%
CCOC(=O)C1=C(C)N=c2s/c(=C/c3ccco3)c(=O)n2C1c1cccc(OC)c1 (stereo not drawn)	15.2%	2.4%	i	3.16µM*	2.4%	15.8µM*
CNc1nn(-c2cccc(Cl)c2)nc1N	0.9%	0.1%	i	15.8µM*	0.9%	-6.6%
Cc1[nH]n(-c2ccccc2)c(=O)c1/C=N/O	-1.3%	-4.6%	i	-7.4%	-0.2%	-10.9%
N=C1N=C(N)c2cc3ccccc3cc21	-0.2%	-13.1%	i	2.51µM*	-0.9%	1.4%
ON=Cc1cccn1-c1ccccc1	-0.2%	-3.6%	i	-0.7%	-0.6%	-8.0%
NS(=O)(=O)c1cc(C(=O)O)c(O)c2ccccc12	-1.3%[15.4 µM]	-4.6%[11.4 µM]	i	4.3%[11.4 µM]	0.0%[15.4 µM]	5.7%[11.4 µM]
CC1=CC(C)(C)N2C(=O)C3(C(C#N)=C(N)OC4=C3C(=O)CC(C)(C)C4)c3cccc1c32 (stereo not drawn)	-2.4%	-3.3%	i	-4.4%	-0.6%	8.2%
O=c1c2ccccc2sn1-c1ccc(S(=O)(=O)N2CCCCC2)cc1	-0.6%	0.0%	i	6.4%	1.2%	?
COc1cc2c(cc1OC)C(c1ccc(N)cc1)=NNC(=O)C2	1.2%	-1.8%	i	-6.8%	-2.8%	-24.2%[25.6 µM]
SMILES	BRCT PPI green	DNA Pol III inh	YjeE inh	Tau filament bind	BRCT inh red	15-hLO inh
CO[C@@H]1C[C@H](O[C@H]2[C@@H](C)[C@H](O[C@@H]3O[C@@H](C)C[C@@H](N(C)C)[C@@H]3OC(C)=O)[C@H](C)C[C@]3(CO3)C(=O)[C@H](C)[C@H](OC(C)=O)[C@H](C)[C@H](C)OC(=O)[C@@H]2C)O[C@H](C)[C@@H]1OC(C)=O	0.0%[34.4 µM]	-4.0%[25.6 µM]	i	2.3%[25.6 µM]	0.6%[34.4 µM]	-8.2%[25.6 µM]
N=c1c(C(=O)NCc2ccccc2)cc2c(=O)n3ccccc3nc2n1CCCN1CCOCC1	1.7%	-15.1%	i	?	1.2%	?
CC1(C)CC(=O)C2=C(C1)Oc1ncn(CCO)c(=N)c1C2c1ccccc1 (stereo not drawn)	1.3%	0.8%	i	14.0%	1.6%	7.9%
Cc1cccc(Nc2n[nH]c(=S)s2)c1C	-0.1%	5.0%	i	3.9%	-0.3%	10µM*
Cc1cccc(-n2c(SCc3cc(=O)n4ccsc4n3)nc3ccccc32)c1	2.9%	-5.7%	i	6.2%	0.1%	12.6µM*
O=C1CCCC/C1=C\Nc1ccc(Cl)cn1	-1.1%	-0.2%	i	5.2%	0.3%	-15.8%
COc1cc(C(Nc2ccc3c(c2)OCO3)C(=O)NC2CCCCC2)cc(OC)c1OC (stereo not drawn)	-2.4%	1.5%	i	-22.8%	0.3%	0.631µM*
CCOC(=O)c1cnc(-n2nc(C)cc2C)nc1Nc1ccc(N(C)C)cc1	-0.3%	-6.7%	i	12.6µM*	-0.3%	20.3%
CCOC(=O)c1cnc(-n2nc(C)cc2C)nc1Nc1ccc2c(c1)OCO2	-0.7%	-3.5%	i	5.7%	-0.2%	85.2%
O=C(O)c1ccc2c(c1C(=O)O)C(=O)OC2(c1ccc(O)cc1)c1ccc(O)cc1	-3.2%[15.4 µM]	-9.3%[11.4 µM]	i	12.0%[11.4 µM]	1.1%[15.4 µM]	-2.0%[11.4 µM]
FC(F)C(F)(F)C1=CC(c2cccs2)=NCCN1	-2.4%	-5.0%	i	15.8µM*	1.0%	-2.2%
O=C(O)c1cc(NCc2cccs2)ccc1N1CCOCC1	-3.9%	0.7%	i	-4.6%	-1.1%	1.5%
CCOc1cc(NC(=O)c2ccco2)c(OCC)cc1NC(=O)Cc1cccc(OC)c1	0.0%	1.9%	i	10µM*	-0.9%	?
CC(C)N=C(N)/N=C(\N)Nc1ccc(Cl)cc1	-1.3%[34.4 µM]	-0.4%[25.6 µM]	i	?	0.3%[34.4 µM]	3.9%[25.6 µM]
CC(C)(C(=O)O)c1ccc(C(O)CCCN2CCC(C(O)(c3ccccc3)c3ccccc3)CC2)cc1 (stereo not drawn)	-0.2%	.	.	.	0.6%	20µM*!
O=C(Nc1cccc(F)c1)N1CCCC2(CCN(C(=O)c3cc(C(F)(F)F)cc(C(F)(F)F)c3)CC2)C1	-4.5%	-13.4%	i	-16.1%	-1.6%	-0.7%
O=C(NCc1ccccc1)c1ccc(Cc2nc3ccccc3[nH]2)cc1	-1.5%	.	.	.	2.4%	-7.7%
